The panel holds about 79,000 compounds, 15% with a hit somewhere; the sample as a whole holds those more often. Values without a mark were called inactive. Calls of active or inactive are those of the source. Cut-off read from the data, not from the text of the source: active = growth inhibition above about 70%; inactive = the rest.
Tests used:
[1] = NCI Yeast Anticancer Drug Screen. Data for the wt1 strain (AID 149);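 note: 0% = growth of vehicle-treated wt1 cultures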; conditions: S. cerevisiae wt1 strain (SPY 50644) growth inhibition, stronger effect = higher value
In short: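 Vehicle-normalised growth inhibition; strain wt1; compound exposure.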

[2] = NCI Yeast Anticancer Drug Screen. Data for the rad50EPP+ strain (AID 151);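 note: 0% = growth of vehicle-treated control cultures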; conditions: S. cerevisiae rad50 mutant strain, stronger effect = higher value
In short: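 Vehicle-normalised growth inhibition; rad50EPP+ yeast strain, altered in DNA damage repair, compound-treated.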

[3] = NCI Yeast Anticancer Drug Screen. Data for the mgt1 strain (AID 153); conditions: S. cerevisiae mgt1 mutant growth inhibition, stronger effect = higher value
In short: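 Vehicle-normalized growth inhibition is determined in mgt1 yeast, a strain selected for a defined alteration in DNA repair or cell cycle control.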

[4] = NCI Yeast Anticancer Drug Screen. Data for the mec2-1 strain (AID 157); conditions: S. cerevisiae mec2-1 strain, stronger effect = higher value
In short: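 Mutant yeast (mec2-1) grown with compound; growth inhibition relative to vehicle control reported.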

[5] = NCI Yeast Anticancer Drug Screen. Data for the rad14 strain (AID 159);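 note: 0% = growth of vehicle-treated control cultures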; conditions: S. cerevisiae rad14 strain growth inhibition, stronger effect = higher value
In short: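 Vehicle-treated cultures served as the baseline for growth inhibition of a DNA repair-mutant yeast strain exposed to each compound.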

[6] = NCI Yeast Anticancer Drug Screen. Data for the sgs1 mgt1 strain (AID 161);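 note: 0% = growth of cultures given vehicle only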; conditions: S. cerevisiae sgs1 mgt1 strain, stronger effect = higher value
In short: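 This yeast growth screen uses a strain with defined DNA-repair lesions; compound-treated growth is compared with vehicle-treated growth.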

[7] = NCI Yeast Anticancer Drug Screen. Data for the CLN2oe strain (AID 163);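 note: 0% = growth of vehicle-only control cultures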; conditions: S. cerevisiae CLN2oe strain, stronger effect = higher value
In short: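 Compounds are applied to yeast harbouring a defined cell-cycle control change; reduced growth compared with vehicle-treated controls gives the value.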

[8] = NCI Yeast Anticancer Drug Screen. Data for the cln2 rad14 strain (AID 165);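 note: 0% = growth equal to vehicle treated cultures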; conditions: S. cerevisiae cln2 rad14 strain, stronger effect = higher value
In short: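 Readout is yeast growth inhibition versus vehicle-treated controls, using a strain with cln2 and rad14 alterations exposed to compound.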

[9] = NCI Yeast Anticancer Drug Screen. Data for the bub3 strain (AID 167); conditions: S. cerevisiae bub3 mutant strain, stronger effect = higher value
In short: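 Inhibition values come from growth of compound-treated mutant yeast normalised to vehicle-treated controls.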

[10] = NCI Yeast Anticancer Drug Screen. Data for the wt2 strain (AID 169);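 note: 0% = growth of vehicle-treated yeast cultures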; conditions: S. cerevisiae wt2 strain growth inhibition, stronger effect = higher value
In short: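 Against vehicle-treated controls, the growth of yeast exposed to each compound was compared, and the inhibition was recorded.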

[11] = NCI Yeast Anticancer Drug Screen. Data for the mlh1 strain (AID 171);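 note: 0% = growth of vehicle-treated control cultures of the same strain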; conditions: S. cerevisiae mlh1 strain growth inhibition, stronger effect = higher value
In short: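 Measured: yeast growth. Reference: vehicle-treated controls. Organism: strain with a defined alteration affecting DNA damage repair or cell cycle control, treated with compound.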

[12] = NCI Yeast Anticancer Drug Screen. Data for the sgs1 strain (AID 173);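 note: 0% = growth of vehicle-only control cultures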; conditions: S. cerevisiae sgs1 mutant, stronger effect = higher value
In short: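 Each compound was added to cultures of the altered yeast strain. Growth was recorded, and inhibition was derived by comparison with vehicle controls.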

[13] = NCI Yeast Anticancer Drug Screen. Data for the mlh1 rad18 strain (AID 175); conditions: S. cerevisiae mlh1 rad18 strain growth inhibition, stronger effect = higher value
In short: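 Genetically defined yeast (DNA repair-deficient) exposed to compounds; growth inhibition determined relative to vehicle.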

[14] = NCI Yeast Anticancer Drug Screen. Data for the rad18 strain (AID 177); conditions: S. cerevisiae rad18 mutant growth inhibition, stronger effect = higher value
In short: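 Vehicle-treated cultures served as the baseline for scoring compound-induced growth inhibition in DNA-repair-mutant yeast.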

[15] = NCI Yeast Anticancer Drug Screen. Data for the rad50 strain (AID 155);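 note: 0% = growth of vehicle-only cultures of the same strain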; conditions: S. cerevisiae rad50 strain growth inhibition, stronger effect = higher value
In short: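 A DNA repair-deficient yeast mutant serves as the test organism; compound-induced growth inhibition is calculated against vehicle-treated cells.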

[16] = at 5.0 µM (retest, dose inferred, filed as 0.5)
[17] = at 50.0 µM (retest, dose inferred, filed as 5.0)

`O=C(O)NCC1CCCCC1` (tested in a mixture with another compound) showed a growth inhibition ([1]; at 1.2 µM) of -1%, a growth inhibition ([1]; at 3.7 µM) of -4% and a growth inhibition ([1]; at 11.0 µM) of -4%. It also gave a growth inhibition ([1]; at 33.0 µM) of -5%, a growth inhibition ([1]; at 100.0 µM) of -4% and a growth inhibition ([2]; at 1.2 µM) of 0%. For the same molecule, the growth inhibition ([2]; at 3.7 µM) was -4%, the growth inhibition ([2]; at 11.0 µM) was -3% and the growth inhibition ([2]; at 33.0 µM) was 7%. For the same molecule, the growth inhibition ([2]; at 100.0 µM) was 4%, the growth inhibition ([3]; at 1.2 µM) was -2% and the growth inhibition ([3]; at 3.7 µM) was -4%. It also gave a growth inhibition ([3]; at 11.0 µM) of -4%, a growth inhibition ([3]; at 33.0 µM) of -4% and a growth inhibition ([3]; at 100.0 µM) of 16%. It also gave a growth inhibition ([4]; at 1.2 µM) of -3%, a growth inhibition ([4]; at 3.7 µM) of -1% and a growth inhibition [4, 16] of -15%. For the same molecule, the growth inhibition ([4]; at 11.0 µM) was -4%, the growth inhibition ([4]; at 33.0 µM) was -5% and the growth inhibition [4, 17] was 19%. The growth inhibition ([4]; at 50.0 µM) was 8.35%, the growth inhibition ([4]; at 100.0 µM) was 22% and the growth inhibition ([5]; at 1.2 µM) was 0%. It also gave a growth inhibition ([5]; at 3.7 µM) of -6%, a growth inhibition ([5]; at 11.0 µM) of -5% and a growth inhibition ([5]; at 33.0 µM) of -1%. The growth inhibition ([5]; at 100.0 µM) was 61%, the growth inhibition [6, 16] was -2% and the growth inhibition [6, 17] was 39%. It also gave a growth inhibition ([6]; at 50.0 µM) of -35.7%, a growth inhibition ([7]; at 1.2 µM) of 1% and a growth inhibition ([7]; at 3.7 µM) of -7%. The growth inhibition ([7]; at 11.0 µM) was -6%, the growth inhibition ([7]; at 33.0 µM) was -5% and the growth inhibition ([7]; at 100.0 µM) was 26%. It also gave a growth inhibition [8, 16] of -4%, a growth inhibition [8, 17] of 11% and a growth inhibition ([8]; at 50.0 µM) of 33%. It also gave a growth inhibition ([9]; at 1.2 µM) of -4%, a growth inhibition ([9]; at 3.7 µM) of -4% and a growth inhibition [9, 16] of -5%. It also gave a growth inhibition ([9]; at 11.0 µM) of -7%, a growth inhibition ([9]; at 33.0 µM) of -2% and a growth inhibition [9, 17] of 10%. For the same molecule, the growth inhibition ([9]; at 50.0 µM) was 0.5%, the growth inhibition ([9]; at 100.0 µM) was 58% and the growth inhibition ([10]; at 1.2 µM) was -2%. It also gave a growth inhibition ([10]; at 3.7 µM) of 2%, a growth inhibition ([10]; at 11.0 µM) of -5% and a growth inhibition ([10]; at 33.0 µM) of -4%. The growth inhibition ([10]; at 100.0 µM) was 37%, the growth inhibition ([11]; at 1.2 µM) was -2% and the growth inhibition ([11]; at 3.7 µM) was -6%. It also gave a growth inhibition ([11]; at 11.0 µM) of -7%, a growth inhibition ([11]; at 33.0 µM) of -3% and a growth inhibition ([11]; at 100.0 µM) of 32%. For the same molecule, the growth inhibition ([12]; at 1.2 µM) was -4%, the growth inhibition ([12]; at 3.7 µM) was 6% and the growth inhibition ([12]; at 11.0 µM) was -23%. For the same molecule, the growth inhibition ([12]; at 33.0 µM) was -5%, the growth inhibition ([12]; at 100.0 µM) was 75% (active) and the growth inhibition [13, 16] was 0%. It also gave a growth inhibition [13, 17] of 34%, a growth inhibition ([13]; at 50.0 µM) of 6.1% and a growth inhibition ([14]; at 1.2 µM) of 0%. For the same molecule, the growth inhibition ([14]; at 3.7 µM) was -1%, the growth inhibition ([14]; at 11.0 µM) was -5% and the growth inhibition ([14]; at 33.0 µM) was 2%. The growth inhibition ([14]; at 100.0 µM) was 45%.

With `CCOC(=O)c1sc2[n+](c1C)C(=O)/C(=C/c1cc(OC)c(OC)c(OC)c1)S2` the growth inhibition ([1]; at 1.2 µM) was 3%, the growth inhibition ([1]; at 3.7 µM) was 2% and the growth inhibition ([1]; at 11.0 µM) was 9%. The growth inhibition ([1]; at 33.0 µM) was 56%, the growth inhibition ([1]; at 100.0 µM) was 88% (active) and the growth inhibition ([2]; at 1.2 µM) was 2%. It also gave a growth inhibition ([2]; at 3.7 µM) of 6%, a growth inhibition ([2]; at 11.0 µM) of 19% and a growth inhibition ([2]; at 33.0 µM) of 45%. For the same molecule, the growth inhibition ([2]; at 100.0 µM) was 76% (active), the growth inhibition ([15]; at 1.2 µM) was 9% and the growth inhibition ([15]; at 3.7 µM) was 16%. The growth inhibition [15, 16] was 1%, the growth inhibition ([15]; at 11.0 µM) was 18% and the growth inhibition ([15]; at 33.0 µM) was 68%. The growth inhibition [15, 17] was 35%, the growth inhibition ([15]; at 50.0 µM) was 41% and the growth inhibition ([15]; at 100.0 µM) was 87% (active). The growth inhibition ([4]; at 1.2 µM) was 21%, the growth inhibition ([4]; at 3.7 µM) was 18% and the growth inhibition [4, 16] was 6%. The growth inhibition ([4]; at 11.0 µM) was 34%, the growth inhibition ([4]; at 33.0 µM) was 76% (active) and the growth inhibition [4, 17] was 51%. The growth inhibition ([4]; at 50.0 µM) was 52.5%, the growth inhibition ([4]; at 100.0 µM) was 92% (active) and the growth inhibition ([5]; at 1.2 µM) was 12%. For the same molecule, the growth inhibition ([5]; at 3.7 µM) was 3%, the growth inhibition ([5]; at 11.0 µM) was 28% and the growth inhibition ([5]; at 33.0 µM) was 77% (active). The growth inhibition ([5]; at 100.0 µM) was 92% (active), the growth inhibition [6, 16] was -4% and the growth inhibition [6, 17] was 64%. For the same molecule, the growth inhibition ([6]; at 50.0 µM) was 80.5% (active), the growth inhibition ([7]; at 1.2 µM) was 11% and the growth inhibition ([7]; at 3.7 µM) was 5%. The growth inhibition ([7]; at 11.0 µM) was 26%, the growth inhibition ([7]; at 33.0 µM) was 76% (active) and the growth inhibition ([7]; at 100.0 µM) was 83% (active). The growth inhibition [8, 16] was 13%, the growth inhibition [8, 17] was 78% (active) and the growth inhibition ([8]; at 50.0 µM) was 55.5%. It also gave a growth inhibition ([9]; at 1.2 µM) of 12%, a growth inhibition ([9]; at 3.7 µM) of 7% and a growth inhibition [9, 16] of -10%. It also gave a growth inhibition ([9]; at 11.0 µM) of 21%, a growth inhibition ([9]; at 33.0 µM) of 60% and a growth inhibition [9, 17] of 12%. It also gave a growth inhibition ([9]; at 50.0 µM) of 40.9%, a growth inhibition ([9]; at 100.0 µM) of 66% and a growth inhibition ([11]; at 1.2 µM) of 9%. The growth inhibition ([11]; at 3.7 µM) was 9%, the growth inhibition ([11]; at 11.0 µM) was 36% and the growth inhibition ([11]; at 33.0 µM) was 82% (active). For the same molecule, the growth inhibition ([11]; at 100.0 µM) was 93% (active), the growth inhibition ([12]; at 1.2 µM) was 17% and the growth inhibition ([12]; at 3.7 µM) was 23%. The growth inhibition ([12]; at 11.0 µM) was 48%, the growth inhibition ([12]; at 33.0 µM) was 90% (active) and the growth inhibition ([12]; at 100.0 µM) was 95% (active). The growth inhibition [13, 16] was 6%, the growth inhibition [13, 17] was 60% and the growth inhibition ([13]; at 50.0 µM) was 25.1%. It also gave a growth inhibition ([14]; at 1.2 µM) of 19%, a growth inhibition ([14]; at 3.7 µM) of 27% and a growth inhibition ([14]; at 11.0 µM) of 40%. The growth inhibition ([14]; at 33.0 µM) was 75% (active) and the growth inhibition ([14]; at 100.0 µM) was 88% (active).

— PubChem BioAssay (NCI)
